Among the data in PubChem BioAssay (NCI) are growth values, retold here.

Compounds without any hit were thinned out: in the full panel of roughly 83,000, 20% have a hit.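 In brief: 96-well plates, 48 h treatment, single concentration, percent growth endpoint.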 A number with no mark means an inactive call. The source made the active and inactive calls. The calls were made as follows: active = growth percent below 10; inactive = the rest.

Test systems include NCI-H23 lung; NCI-H322M lung; HOP-62 NSCLC; NCI-H460 lung; HOP-92 NSCLC; NCI-H522 lung; A549/ATCC NSCLC; 786-0 renal; COLO 205 colon.
Common to all, as to assay: NCI-60 one-dose screen, 48 h (100 = growth as untreated, 0 = no growth, -100 = all killed)
Common to all, as to details: 10 µM

`COc1cc(OC)cc(-c2n/c(=C\c3c(O)[nH]c4ccc(OC)cc34)cc3c2=Nc2ccccc2-3)c1`: the growth in the assay with NCI-H23 lung was 65.8%; in the assay with NCI-H322M lung it was 102%; in the assay with HOP-62 NSCLC, 99.1%; with NCI-H460 lung it was 12.8%; in the assay with HOP-92 NSCLC, 68.6%; in the assay with NCI-H522 lung, 108%. For the same molecule, the growth in the assay on A549/ATCC NSCLC was 52.1%; with 786-0 renal it was 75.9%; in the assay on COLO 205 colon it was 86.5%.

Turning to `C[C@@H]1C(=O)N(C[C@H](Cc2ccccc2)NC(=O)OCc2ccccc2)[C@]1(Cc1ccccc1)C(=O)OCc1ccccc1`, the growth with NCI-H23 lung was 34.3%; with NCI-H322M lung, 72.4%; with HOP-62 NSCLC it was 70.9%; in the assay on NCI-H460 lung it was 34.9%; in the assay on HOP-92 NSCLC it was 51.2%; in the assay with NCI-H522 lung, 28.9%. In addition, the growth in the assay with A549/ATCC NSCLC is 20.8%; in the assay with 786-0 renal, 58.3%; in the assay with COLO 205 colon it was 7.23% (active).

Consider `Fc1ccc2[nH]c3c(NCCCN4CCOCC4)ncnc3c2c1`, for which the growth is 83.2% in the assay on NCI-H23 lung; 53.6% in the assay on NCI-H322M lung; 54% in the assay with NCI-H460 lung; 63.9% with HOP-92 NSCLC; 58.1% with NCI-H522 lung; 54.5% in the assay with A549/ATCC NSCLC. Further, the values for the growth with 786-0 renal and in the assay on COLO 205 colon were 24.1% and 53.4%, respectively.

For the molecule `c1ccc(OCCC[P+](c2ccccc2)(c2ccccc2)c2ccccc2)cc1`, the growth in the assay with NCI-H23 lung is 1.67% (active); in the assay on NCI-H322M lung, 20.4%; with HOP-62 NSCLC it was 22%; in the assay on NCI-H460 lung it was 12.5%; in the assay with HOP-92 NSCLC it was -31.3% (active); in the assay with NCI-H522 lung, -7.37% (active). For the same molecule, the values for the growth with 786-0 renal and in the assay with COLO 205 colon were 23.1% and -35.6% (active), respectively.

In the case of `COc1cc(-c2n/c(=C\c3c(O)[nH]c4ccccc34)cc3c2=Nc2ccccc2-3)cc(OC)c1OC`, the growth in the assay on NCI-H23 lung is 22.9%; in the assay with NCI-H322M lung it was 47.3%; with HOP-62 NSCLC it was 41.4%; with NCI-H460 lung, 3.31% (active); in the assay with HOP-92 NSCLC it was 22.9%; in the assay on NCI-H522 lung, -7.72% (active). Also, the growth in the assay with A549/ATCC NSCLC is 9.21% (active); in the assay with 786-0 renal, 16.7%; in the assay on COLO 205 colon, -49.2% (active).
